# Experimental data published in PubChem BioAssay AID2240 (Broad Institute, 2010).
# In all, about 37,000 compounds went through this assay and about 100 (0.27%) were called active. Cut-off read from the data, not from the text of the source: active = inhibition above about 85%; inconclusive = no clear call, values can overlap the other calls; inactive = below about 68%. The list comes from a sample in which actives are over-represented; it also holds similar structures and randomly drawn compounds.
# Assay: blocks MITF activity, primary screen, MITF inhibitor project, cell-based, luminescence (AID 2240);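 note: human melanocyte line stably carrying TRPM1 promoter luciferase reporter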
# Conditions: TRPM1 promoter luciferase, 24 h, active compounds read high, concentration not given here
row,Structure (SMILES),inhibition
1,O=C(CSc1nnc(-c2ccc(Br)cc2)o1)Nc1ccc2ccccc2c1,-4.41% (inactive)
2,O=C(NCCCn1ccnc1)c1cc2c(s1)CCCC2,1.51% (inactive)
3,O=C(Oc1ccc(Br)cc1)c1ccco1,16.8% (inactive)
4,CCCN1C(=O)C(NS(=O)(=O)c2ccc(N)cc2)(C(F)(F)F)C(C(=O)OC)=C1C (stereo not drawn),5.23% (inactive)
5,C[C@@H]1CN([C@@H](C)CO)C(=O)c2cc(NC(=O)CCCN(C)C)ccc2O[C@@H]1CN(C)Cc1ccncc1,4.25% (inactive)
6,C[C@@H]1CCCCO[C@@H](CN(C)Cc2ccncc2)[C@@H](C)CN([C@H](C)CO)C(=O)c2cc(NS(=O)(=O)c3cccs3)ccc2O1,-6.77% (inactive)
7,Cc1nn(CC(=O)NCc2ccccn2)c(C)c1[N+](=O)[O-],-12.3% (inactive)
8,Cc1noc(C)c1S(=O)(=O)Nc1ccc2c(c1)CC(=O)N([C@H](C)CO)C[C@@H](C)[C@@H](CN(C)C)O2,-9.62% (inactive)
9,O=S(=O)(c1ccccc1)c1nc(-c2ccccc2F)oc1NCc1cccnc1,-15.8% (inactive)
10,CNC[C@H]1Oc2ccc(NC(=O)C3CCCCC3)cc2C(=O)N([C@H](C)CO)C[C@@H]1C,4.94% (inactive)
11,C[C@H]1CN([C@@H](C)CO)C(=O)Cc2cc(NC(=O)NC3CCCCC3)ccc2O[C@H]1CN(C)S(=O)(=O)c1cccs1,6.16% (inactive)
12,Nc1cc(N)nc(SCC(=O)c2ccc(Br)cc2)n1,-22.1% (inactive)
13,Cc1ccc(S(=O)(=O)N(C)C[C@@H]2Oc3ccc(NC(=O)Nc4ccc(F)cc4)cc3C(=O)N([C@H](C)CO)C[C@@H]2C)cc1,-19.7% (inactive)
14,Cc1ccc(S(=O)(=O)Nc2ccc3c(c2)C(=O)N([C@@H](C)CO)C[C@@H](C)[C@H](CN(C)Cc2ccc(C(F)(F)F)cc2)O3)cc1,24.8% (inactive)
15,C=C1C[C@@]23CC[C@@H]4[C@](C)(CO)CCC[C@@]4(C)[C@@H]2CC[C@@H]1C3,-32.7% (inactive)
16,Cn1c(SCc2nc3ccccc3c(=O)[nH]2)nnc1-c1cc2ccccc2o1,17.4% (inactive)
17,COc1cc([N+](=O)[O-])ccc1NC(=S)NCc1cc(C)n(C)n1,-13.2% (inactive)
18,C[C@@H]1CN([C@H](C)CO)C(=O)c2cc(NS(=O)(=O)c3cccs3)ccc2O[C@@H]1CN(C)Cc1ccc(C(F)(F)F)cc1,-1.87% (inactive)
19,Cc1noc(C)c1S(=O)(=O)N(C)C[C@H]1Oc2ccc(NC(=O)CCN3CCOCC3)cc2CC(=O)N([C@H](C)CO)C[C@H]1C,10.6% (inactive)
20,O=C(CSc1nnc2c(n1)[nH]c1ccccc12)Nc1cccc(C(F)(F)F)c1,63.8% (inactive)

row,Structure (SMILES),inhibition
1,C[C@H](CO)N1C[C@H](C)[C@H](CN(C)S(=O)(=O)c2cn(C)cn2)Oc2ccc(NS(=O)(=O)c3ccccc3)cc2C1=O,-1.93% (inactive)
2,O=C1c2ccccc2S(=O)c2ccccc2S(=O)(=O)N1Cc1ccccc1 (stereo not drawn),46.6% (inactive)
3,Cc1cccc(C)c1NC(=O)C(C)N(c1ccc(Cl)cc1)S(C)(=O)=O (stereo not drawn),-20.7% (inactive)
4,C[C@@H]1CCCCO[C@H](CN(C)C(=O)NC2CCCCC2)[C@@H](C)CN([C@H](C)CO)C(=O)c2cc(NS(=O)(=O)c3ccc(F)cc3)ccc2O1,0.476% (inactive)
5,C[C@H](CO)N1C[C@H](C)[C@H](CN(C)CC2CC2)Oc2ccc(NC(=O)c3ccncc3)cc2C1=O,-11.7% (inactive)
6,C[C@H](CO)N1C[C@H](C)[C@H](CN(C)C(=O)Nc2ccccc2)Oc2ccc(NC(=O)C3CC3)cc2CC1=O,-0.845% (inactive)
7,C[C@@H]1CN([C@H](C)CO)C(=O)Cc2cc(NC(=O)CCCN(C)C)ccc2O[C@H]1CN(C)S(=O)(=O)c1cccs1,-32% (inactive)
8,CN(C)c1ccc(NC(=O)CN(C)S(=O)(=O)c2ccc(Br)cc2)cc1,-8.87% (inactive)
9,C[C@@H]1CN([C@@H](C)CO)C(=O)c2cc(NC(=O)C3CCCCC3)ccc2O[C@@H]1CN(C)Cc1ccc(C(=O)O)cc1,1.31% (inactive)
10,CCCN(C)C[C@H]1OCCCC[C@@H](C)Oc2ccc(N(C)C)cc2C(=O)N([C@H](C)CO)C[C@@H]1C,43.3% (inactive)
11,O=C(NCc1ccco1)c1cc(-c2cccnc2)nc2ccc(Cl)cc12,-14.7% (inactive)
12,CCc1ccc2c(c1)c1nc3ccccc3nc1n2CC(=O)OC,-10.5% (inactive)
13,O=C(c1nc2ncccn2n1)N(Cc1ccccc1)Cc1ccccc1,3.11% (inactive)
14,C/C=C(/C)C(=O)O[C@H]1CC(C)(C)C[C@H]2C3=CCC4[C@@]5(C)CC[C@H](O[C@@H]6O[C@H](C(=O)O)[C@@H](O[C@@H]7O[C@H](CO)[C@H](O)[C@H](O)[C@H]7O[C@@H]7O[C@H](CO)[C@@H](O)[C@H](O)[C@H]7O)[C@H](O)[C@H]6O[C@@H]6O[C@@H](C)[C@H](O)[C@@H](O)[C@H]6O)C(C)(C)C5CC[C@@]4(C)[C@]3(C)[C@@H](OC(C)=O)[C@@H](O)[C@@]12COC(C)=O (stereo partly drawn),50.5% (inactive)
15,COc1ccc(CN(C)C[C@@H]2Oc3ccc(NS(=O)(=O)c4cn(C)cn4)cc3C(=O)N([C@@H](C)CO)C[C@H]2C)cc1,-13% (inactive)
16,Cc1ccc(N(CC(=O)Nc2ccccc2Sc2ccccc2)S(C)(=O)=O)c(C)c1,-5.49% (inactive)
17,O=C(CCCN1C(=O)c2ccccc2C1=O)Nc1cccc2c1CCCC2,-8.57% (inactive)
18,CC(C)(C)c1ccc(S(=O)(=O)NCC(=O)Nc2ccc(F)cc2)cc1,1.01% (inactive)
19,C[C@H]1CN([C@@H](C)CO)C(=O)c2cc(NC(=O)NC3CCCCC3)ccc2O[C@@H]1CN(C)C(=O)Nc1cccc2ccccc12,10.4% (inactive)
20,COc1ccc(NC(=O)Nc2cccc3c2O[C@@H](CN(C)S(=O)(=O)c2cn(C)cn2)[C@H](C)CN([C@@H](C)CO)C3=O)cc1,-11.4% (inactive)

row,Structure (SMILES),inhibition
1,O=C(CSc1nnc(-c2ccccc2)n1-c1ccccc1)c1cccc([N+](=O)[O-])c1,5.69% (inactive)
2,COC(=O)c1c(-c2cccnc2)csc1NC(=O)c1cc(-c2ccc(C)o2)nc2ccccc12,-34.4% (inactive)
3,C[C@@H]1CN([C@H](C)CO)C(=O)c2cc(NC(=O)NC3CCCCC3)ccc2O[C@@H]1CN(C)S(C)(=O)=O,1.34% (inactive)
4,Cc1cc(N(CC(=O)Nc2ccc(C(F)(F)F)cc2)S(C)(=O)=O)ccc1Br,-4.48% (inactive)
5,Cc1cc2oc(C(=O)Nc3sc4c(c3C(=O)NCc3ccco3)CCC4)c(C)c2cc1C,0.363% (inactive)
6,O=S(=O)(NCCc1ccccc1)c1ccccc1,-1.44% (inactive)
7,C[C@@H]1CN([C@@H](C)CO)C(=O)c2cc(NC(=O)Nc3cccc4ccccc34)ccc2O[C@H]1CN(C)Cc1ccc(Cl)c(Cl)c1,18.2% (inactive)
8,COc1ccc(NC(=O)Nc2ccc3c(c2)CC(=O)N([C@@H](C)CO)C[C@H](C)[C@@H](CN(C)CC2CCCCC2)O3)cc1,-0.386% (inactive)
9,CC(=O)Nc1ccc(NC(=O)CN(c2ccc(I)cc2)S(C)(=O)=O)cc1,-73.1% (inactive)
10,C[C@H](CO)N1C[C@H](C)[C@@H](CN(C)S(=O)(=O)c2cn(C)cn2)Oc2c(NC(=O)C3CC3)cccc2C1=O,-3.68% (inactive)
11,C[C@@H]1CN([C@H](C)CO)C(=O)Cc2cc(NC(=O)Nc3ccc(C(F)(F)F)cc3)ccc2O[C@H]1CN(C)Cc1ccc(-c2ccccc2)cc1,-11.6% (inactive)
12,Cc1ccc(C23CC4CC(CC(CN)(C4)C2)C3)cc1C,94.1% (active)
13,O=C(CN1CCOCC1)Nc1sc2c(c1C(=O)Nc1ccc(Br)cc1)CCC2,53% (inactive)
14,O=C(CSc1nc2ccccc2s1)c1cc2ccccc2oc1=O,-18% (inactive)
15,C[C@@H]1CN([C@@H](C)CO)C(=O)Cc2cc(NC(=O)Cc3ccccc3)ccc2O[C@@H]1CN(C)Cc1ccc(Oc2ccccc2)cc1,41.7% (inactive)
16,C=CCn1c2ccccc2c2nnc(SCC(=O)N3c4ccccc4Sc4ccccc43)nc21,27.5% (inactive)
17,C[C@H]1CN([C@@H](C)CO)C(=O)Cc2cc(NC(=O)NC3CCCCC3)ccc2O[C@@H]1CN(C)Cc1ccc(Oc2ccccc2)cc1,33.3% (inactive)
18,O=C(c1ccc(NCc2cccnc2)c([N+](=O)[O-])c1)N1CCCCC1,6.72% (inactive)
